Experiments:
[1] = target: T1, Aspartate--tRNA(Asp/Asn) ligase (Mycobacterium tuberculosis (strain ATCC 25618 / H37Rv)) (UniProt P9WFW3); assay: Assay for Asp RNA synthetase-1 from Mycobacterium tuberculosis; type: functional; parameters: scale not given: direction of the effect not stated beside the values; details: 30 µM; also: in the data most compounds retested in dose-response had high values
T1 sequence (whole entry): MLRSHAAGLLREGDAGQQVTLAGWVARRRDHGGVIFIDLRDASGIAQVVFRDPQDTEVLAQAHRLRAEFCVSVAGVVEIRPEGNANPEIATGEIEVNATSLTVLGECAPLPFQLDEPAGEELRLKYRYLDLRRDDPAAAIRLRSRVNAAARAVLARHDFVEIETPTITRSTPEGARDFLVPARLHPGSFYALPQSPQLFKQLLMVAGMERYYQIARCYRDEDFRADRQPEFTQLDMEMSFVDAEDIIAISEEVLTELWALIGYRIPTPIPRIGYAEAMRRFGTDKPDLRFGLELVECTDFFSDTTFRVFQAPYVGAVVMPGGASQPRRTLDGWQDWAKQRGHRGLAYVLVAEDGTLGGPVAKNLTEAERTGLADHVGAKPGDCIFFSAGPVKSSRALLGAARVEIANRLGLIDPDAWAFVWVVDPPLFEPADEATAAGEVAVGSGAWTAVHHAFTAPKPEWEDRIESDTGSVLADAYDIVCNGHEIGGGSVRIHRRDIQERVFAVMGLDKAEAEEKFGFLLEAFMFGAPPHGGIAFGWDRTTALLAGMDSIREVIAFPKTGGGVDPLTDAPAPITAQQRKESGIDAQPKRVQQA

[2] = target: Shiga toxin 2 (Escherichia coli O157:H7) (UniProt P09385+P09386); assay: E. coli 0.157:H7 Shiga Toxin SOP - stx2 screening assay; type: functional; parameters: scale not given: direction of the effect not stated beside the values; details: 30 µM

Row | SMILES | Percent Effect [1] | Percent Effect [2]
1 | CCc1ccc(OCC(O)CN2CCN(S(C)(=O)=O)CC2)cc1 (stereo not drawn) | -0.577% | 22.4%
2 | CN(C)CC1CN(Cc2nnc(-c3ccccc3Cl)o2)CCO1 (stereo not drawn) | -1.66% | -41.7%
3 | COc1ccc(C)cc1CN(C)Cc1nc2c(cnn2C)c(=O)[nH]1 | 1.01% | 46.7%
4 | CC(C)c1nccn1C1CCCN(C(=O)c2ccc3c(c2)OCO3)C1 (stereo not drawn) | -0.317% | 10.5%
5 | COc1c(C)cnc(CN2CCC(N(C)C(C)C(N)=O)CC2)c1C (stereo not drawn) | -3.49% | -5%
6 | Cc1csc(NC(=O)CN(C)CC2CCCN2c2cccnn2)n1 (stereo not drawn) | 3.48% | -23.1%
7 | CC(=O)N1CCCC1c1cccc(Cc2ccc(F)cc2)n1 (stereo not drawn) | -5.96% | 5.81%
8 | CO[C@H]1CN(Cc2cccc(C#N)c2)[C@@H]2COC[C@H]12 | 4.8% | -22.2%
9 | Cn1nnc2c1CCN(Cc1nccs1)C2COCc1ccccc1 (stereo not drawn) | 2.63% | -58%

From ChEMBL document CHEMBL3988442, “University of Dundee, Small-Polar-MMV Screening Library” (2021)
